PubChem BioAssay (EPA / NIEHS)
Calls of active or inactive are those of the source. How the source made its calls: active means hit-call score of the fitted dose curve at least 0.9, where 1 is the maximum; inactive means score below 0.9.

Legend:
[1] = read-out: Tissue Factor, F3 (gene 2152); experiment: BSK_CASM3C_TissueFactor: BioMAP Diversity Plus: CASM3C Assay for Tissue Factor Biomarker Activity (AID 2283052); details: primary human coronary artery smooth muscle cells; actives raise or lower the signal;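 further: cell surface tissue factor protein level read by ELISA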
[2] = read-out: Interferon-gamma inducible Protein 10 (IP10), CXCL10 (gene 3627); experiment: BSK_hDFCGF_IP10: BioMAP Diversity Plus: hDFCGF Assay for Interferon-gamma inducible Protein 10 (IP10) Biomarker Activity (AID 2283053); details: primary human foreskin fibroblasts; actives raise or lower the signal
Outline: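 Chemical-treated human skin fibroblasts (primary) were sampled at 24 h for IP-10 by ELISA. Both increases and decreases relative to DMSO were scored.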

[3] = read-out: Urokinase-type plasminogen activator receptor (uPAR), PLAUR (gene 5329); experiment: BSK_CASM3C_uPAR: BioMAP Diversity Plus: CASM3C Assay for Urokinase-type plasminogen activator receptor (uPAR) Biomarker Activity (AID 2283054); details: primary human coronary artery smooth muscle cells; actives raise or lower the signal;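 further: cell-surface uPAR protein level quantified by ELISA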
[4] = read-out: Vascular cell adhesion molecule 1 (VCAM1), VCAM1 (gene 7412); experiment: BSK_CASM3C_VCAM1: BioMAP Diversity Plus: CASM3C Assay for Vascular cell adhesion molecule 1 (VCAM1) Biomarker Activity (AID 2283055); details: primary human coronary artery smooth muscle cells; actives raise or lower the signal;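 further: VCAM-1 protein level quantified by ELISA on the cells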
[5] = read-out: Collagen III, COL3A1 (gene 1281); experiment: BSK_hDFCGF_CollagenIII: BioMAP Diversity Plus: hDFCGF Assay for Collagen III Biomarker Activity (AID 2283056); details: primary human foreskin fibroblasts; actives raise or lower the signal
Outline: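 Cells: human foreskin fibroblasts, primary. Dosing followed by 24 h incubation, then ELISA for collagen III. Both increases and decreases scored relative to DMSO.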

[6] = read-out: Epidermal growth factor receptor (EGFR), EGFR (gene 1956); experiment: BSK_hDFCGF_EGFR: BioMAP Diversity Plus: hDFCGF Assay for Epidermal growth factor receptor (EGFR) Biomarker Activity (AID 2283057); details: primary human foreskin fibroblasts; actives raise or lower the signal
Outline: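 Cell-based multiplexed assay in primary human foreskin fibroblasts. EGFR is read by ELISA 24 h after treatment and compared with DMSO controls.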

[7] = read-out: Interleukin-8 (IL8), CXCL8 (gene 3576); experiment: BSK_hDFCGF_IL8: BioMAP Diversity Plus: hDFCGF Assay for Interleukin-8 (IL8) Biomarker Activity (AID 2283058); details: primary human foreskin fibroblasts; actives raise or lower the signal
Outline: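 IL-8 levels from compound-treated primary human fibroblasts were read by ELISA at 24 h, with DMSO serving as baseline for bidirectional fitting.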

[8] = BSK_hDFCGF_Proliferation: Cell Proliferation Assessment in the BioMAP Diversity Plus: hDFCGF Assay (AID 2283059); details: primary human foreskin fibroblasts;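 further: curves fitted for both rise and fall of signal versus DMSO baseline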
Outline: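 Sub-confluent human foreskin fibroblast cultures receive test chemical […]. Relative cell number is quantified by sulforhodamine B staining (0.1%, after 10% TCA fixation) at 560 nm, with bidirectional fitting referenced to DMSO.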

[9] = read-out: Macrophage colony-stimulating factor (MCSF), CSF1 (gene 1435); experiment: BSK_hDFCGF_MCSF: BioMAP Diversity Plus: hDFCGF Assay for Macrophage colony-stimulating factor (MCSF) Biomarker Activity (AID 2283060); details: primary human foreskin fibroblasts; actives raise or lower the signal
Outline: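 M-CSF levels, determined by ELISA, are taken at 24 h after dosing human skin fibroblasts. Responses in either direction are fitted with DMSO serving as the baseline.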

[10] = read-out: TIMP metallopeptidase inhibitor 1 (TIMP1), TIMP1 (gene 7076); experiment: BSK_hDFCGF_TIMP1: BioMAP Diversity Plus: hDFCGF Assay for TIMP metallopeptidase inhibitor 1 (TIMP1) Biomarker Activity (AID 2283062); details: primary human foreskin fibroblasts; actives raise or lower the signal
Outline: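 Fibroblasts from human foreskin are treated with test chemical and harvested at 24 h. TIMP-1 is quantified by ELISA, and gain or loss of signal is scored against DMSO.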

[11] = read-out: Matrix Metallopeptidase 1 (MMP1), MMP1 (gene 4312); experiment: BSK_hDFCGF_MMP1: BioMAP Diversity Plus: hDFCGF Assay for Matrix Metallopeptidase 1 (MMP1) Biomarker Activity (AID 2283064); details: primary human foreskin fibroblasts; actives raise or lower the signal
Outline: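 MMP1 levels quantified by ELISA 24 h after dosing human dermal fibroblast cultures, with parallel SRB total-protein staining for overt cytotoxicity. Data fitted in both directions against DMSO baseline.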

[12] = read-out: Vascular cell adhesion molecule 1 (VCAM1), VCAM1 (gene 7412); experiment: BSK_hDFCGF_VCAM1: BioMAP Diversity Plus: hDFCGF Assay for Vascular cell adhesion molecule 1 (VCAM1) Biomarker Activity (AID 2283065); details: primary human foreskin fibroblasts; actives raise or lower the signal;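 on AC50: VCAM-1 protein level quantified by ELISA after 24 h chemical exposure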
Outline: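 Cells are dosed, cultured for 24 h, then VCAM-1 is quantified by ELISA; signal increases and decreases are both fitted relative to DMSO.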

[13] = read-out: Plasminogen activator inhibitor-1 (PAI1), SERPINE1 (gene 5054); experiment: BSK_hDFCGF_PAI1: BioMAP Diversity Plus: hDFCGF Assay for Plasminogen activator inhibitor-1 (PAI1) Biomarker Activity (AID 2283066); details: primary human foreskin fibroblasts; actives raise or lower the signal
Outline: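 Human skin fibroblast cultures receive chemical for 24 h before PAI-1 is measured by ELISA; signal changes are fitted bidirectionally against DMSO-treated wells.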

[14] = read-out: Intercellular Adhesion Molecule 1 (ICAM1), ICAM1 (gene 3383); experiment: BSK_KF3CT_ICAM1: BioMAP Diversity Plus: KF3CT Assay for Intercellular Adhesion Molecule 1 (ICAM1) Biomarker Activity (AID 2283067); details: primary human keratinocytes with fibroblasts; actives raise or lower the signal
Outline: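 Dose the keratinocyte/fibroblast co-culture, wait 24 h, measure ICAM-1 by ELISA, then fit increases or decreases against DMSO. Cytotoxicity is checked in parallel cultures by SRB total-protein staining.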

[15] = BSK_KF3CT_SRB: Viability Assessment in the BioMAP Diversity Plus: KF3CT Assay (AID 2283069); details: primary human keratinocytes with fibroblasts;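 further: total protein by sulforhodamine B staining as a cytotoxicity measure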
Outline: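 Cytotoxicity was gauged by SRB staining (0.1% SRB, 10% TCA fixation, 560 nm) of parallel cultures at 24 h. The cells were primary human skin keratinocytes co-cultured with fibroblasts, and activity was fitted in both directions against DMSO.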

[16] = read-out: Monokine induced gamma interferon (MIG), CXCL9 (gene 4283); experiment: BSK_hDFCGF_MIG: BioMAP Diversity Plus: hDFCGF Assay for Monokine induced gamma interferon (MIG) Biomarker Activity (AID 2283063); details: primary human foreskin fibroblasts; actives raise or lower the signal
Outline: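 MIG signal, determined by ELISA, reflects 24 h chemical exposure of human skin primary fibroblasts. DMSO serves as negative control and baseline.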

[17] = read-out: Interleukin-1 alpha (IL1a), IL1A (gene 3552); experiment: BSK_KF3CT_IL1a: BioMAP Diversity Plus: KF3CT Assay for Interleukin-1 alpha (IL1a) Biomarker Activity (AID 2283070); details: primary human keratinocytes with fibroblasts; actives raise or lower the signal
Outline: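 IL-1a was detected by ELISA 24 h after chemical treatment of a co-culture of human skin keratinocytes and foreskin fibroblasts. Gain or loss of signal was fitted against the DMSO baseline.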

[18] = read-out: TIMP metallopeptidase inhibitor 2 (TIMP2), TIMP2 (gene 7077); experiment: BSK_KF3CT_TIMP2: BioMAP Diversity Plus: KF3CT Assay for TIMP metallopeptidase inhibitor 2 (TIMP2) Biomarker Activity (AID 2283071); details: primary human keratinocytes with fibroblasts; actives raise or lower the signal
Outline: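 Measurements come from ELISA detection of TIMP-2 at 24 hours in a dosed human keratinocyte and foreskin fibroblast co-culture. DMSO serves as negative control and baseline.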

With `CCn1c2ccccc2c2cc(N)ccc21` the outcome [1] was “inactive”, the outcome [2] was “inactive” and the outcome [3] was “inactive”. The outcome [4] was “inactive”, the outcome [5] was “inactive” and the outcome [6] was “inactive”. For the same molecule, the outcome [7] was “inactive”, the outcome [8] was “inactive” and the outcome [9] was “inactive”. For the same molecule, the outcome [10] was “inactive”, the outcome [11] was “inactive” and the AC50 [12] was 855 nM (active). The outcome [13] was “inactive”, the outcome [14] was “inactive” and the outcome [15] was “inactive”.

With `CC(=O)Nc1ccccc1O` the outcome [1] was “inactive”, the outcome [2] was “inactive” and the AC50 [3] was 124 nM (active). The outcome [4] was “inactive”, the outcome [5] was “inactive” and the outcome [6] was “inactive”. For the same molecule, the outcome [7] was “inactive”, the outcome [8] was “inactive” and the outcome [9] was “inactive”. For the same molecule, the outcome [10] was “inactive”, the outcome [11] was “inactive” and the outcome [12] was “inactive”. For the same molecule, the outcome [13] was “inactive”, the outcome [14] was “inactive” and the outcome [15] was “inactive”.

For `O=C(O)c1cn(C2CC2)c2cc(N3CCNCC3)c(F)cc2c1=O`, the outcome [1] was “inactive”, the outcome [2] was “inactive” and the outcome [3] was “inactive”. For the same molecule, the outcome [4] was “inactive”, the outcome [5] was “inactive” and the outcome [6] was “inactive”. The outcome [7] was “inactive”, the outcome [8] was “inactive” and the outcome [10] was “inactive”. The outcome [16] was “inactive”, the outcome [11] was “inactive” and the outcome [12] was “inactive”. The outcome [13] was “inactive”, the outcome [14] was “inactive” and the outcome [15] was “inactive”.

In the case of `NCCNCCN`, the outcome [1] was “inactive”, the outcome [2] was “inactive” and the outcome [3] was “inactive”. The outcome [4] was “inactive”, the outcome [5] was “inactive” and the outcome [6] was “inactive”. For the same molecule, the outcome [7] was “inactive”, the outcome [8] was “inactive” and the outcome [9] was “inactive”. The outcome [10] was “inactive”, the outcome [11] was “inactive” and the outcome [12] was “inactive”. The outcome [13] was “inactive”, the outcome [14] was “inactive” and the outcome [15] was “inactive”.

With `CN(CCOc1ccc(CC2SC(=O)NC2=O)cc1)c1ccccn1` (configuration not stated) the AC50 [1] was 5590 nM (active), the AC50 [2] was 53.6 nM (active) and the outcome [3] was “inactive”. The outcome [4] was “inactive”, the outcome [5] was “inactive” and the outcome [6] was “inactive”. The outcome [7] was “inactive”, the AC50 [8] was 13300 nM (active) and the AC50 [9] was 48.4 nM (active). The outcome [10] was “inactive”, the outcome [11] was “inactive” and the outcome [12] was “inactive”. The outcome [13] was “inactive”, the outcome [14] was “inactive” and the outcome [15] was “inactive”.

In the case of `COC(=O)c1ccc(C)cc1`, the outcome [1] was “inactive”, the outcome [2] was “inactive” and the outcome [3] was “inactive”. The outcome [4] was “inactive”, the outcome [5] was “inactive” and the outcome [6] was “inactive”. For the same molecule, the outcome [7] was “inactive”, the outcome [8] was “inactive” and the outcome [9] was “inactive”. The outcome [10] was “inactive”, the outcome [11] was “inactive” and the outcome [12] was “inactive”. For the same molecule, the outcome [13] was “inactive”, the outcome [14] was “inactive” and the outcome [15] was “inactive”. For the same molecule, the outcome [17] was “inactive” and the outcome [18] was “inactive”.

For `O=P(c1ccccc1)(c1ccccc1)c1ccccc1`, the outcome [1] was “inactive”, the outcome [2] was “inactive” and the outcome [3] was “inactive”. The outcome [4] was “inactive”, the outcome [5] was “inactive” and the outcome [6] was “inactive”. For the same molecule, the outcome [7] was “inactive”, the outcome [8] was “inactive” and the outcome [9] was “inactive”. The outcome [10] was “inactive”, the outcome [11] was “inactive” and the outcome [12] was “inactive”. For the same molecule, the outcome [13] was “inactive”, the outcome [14] was “inactive” and the outcome [15] was “inactive”.
